Measured values published in ChEMBL document CHEMBL3988442, “University of Dundee, Small-Polar-MMV Screening Library” (2021).
For some assays here: Results with a measured potency or affinity are listed apart.

Legend:
Set-up in all cases: scale not given: direction of the effect not stated beside the values
[1] = target: Protein translocase subunit SecA (Escherichia coli (strain K12)) (UniProt P10408); assay: Assay to Identify E. coli SecA ATPase Inhibitors; assay type: functional; details: 30 µM
Sequence of Protein translocase subunit SecA (Escherichia coli (strain K12)) (P10408 whole entry): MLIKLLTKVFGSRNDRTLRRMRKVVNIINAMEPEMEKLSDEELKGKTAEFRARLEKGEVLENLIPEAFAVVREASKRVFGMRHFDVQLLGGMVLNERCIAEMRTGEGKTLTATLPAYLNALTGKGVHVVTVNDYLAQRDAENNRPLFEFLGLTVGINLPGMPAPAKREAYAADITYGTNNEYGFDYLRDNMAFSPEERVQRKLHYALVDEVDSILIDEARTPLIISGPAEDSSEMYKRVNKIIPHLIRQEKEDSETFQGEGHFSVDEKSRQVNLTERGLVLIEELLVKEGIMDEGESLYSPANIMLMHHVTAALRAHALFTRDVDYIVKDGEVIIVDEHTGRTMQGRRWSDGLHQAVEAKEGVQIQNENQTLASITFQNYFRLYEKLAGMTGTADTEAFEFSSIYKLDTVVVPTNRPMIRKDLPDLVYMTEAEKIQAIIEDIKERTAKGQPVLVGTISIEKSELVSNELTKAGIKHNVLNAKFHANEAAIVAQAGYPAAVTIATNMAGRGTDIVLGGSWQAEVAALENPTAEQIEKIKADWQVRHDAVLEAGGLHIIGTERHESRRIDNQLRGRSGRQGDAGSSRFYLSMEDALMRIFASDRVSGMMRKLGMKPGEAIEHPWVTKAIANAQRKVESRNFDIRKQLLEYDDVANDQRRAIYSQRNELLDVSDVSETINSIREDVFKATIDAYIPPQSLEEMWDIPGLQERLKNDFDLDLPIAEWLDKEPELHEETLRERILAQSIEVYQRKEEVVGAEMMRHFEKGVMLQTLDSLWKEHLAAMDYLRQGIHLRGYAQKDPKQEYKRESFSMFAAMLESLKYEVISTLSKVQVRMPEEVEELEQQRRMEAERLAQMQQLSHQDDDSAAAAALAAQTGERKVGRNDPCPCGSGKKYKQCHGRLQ

[2] = target: T1, Ubiquitin-activating enzyme e1, putative (Leishmania donovani (strain BPK282A1)) (UniProt E9BSI1); assay: Leishmania donovani Ubiquitin Activating Enzyme (LdE1); assay type: functional; details: 30 µM
T1 sequence (whole entry): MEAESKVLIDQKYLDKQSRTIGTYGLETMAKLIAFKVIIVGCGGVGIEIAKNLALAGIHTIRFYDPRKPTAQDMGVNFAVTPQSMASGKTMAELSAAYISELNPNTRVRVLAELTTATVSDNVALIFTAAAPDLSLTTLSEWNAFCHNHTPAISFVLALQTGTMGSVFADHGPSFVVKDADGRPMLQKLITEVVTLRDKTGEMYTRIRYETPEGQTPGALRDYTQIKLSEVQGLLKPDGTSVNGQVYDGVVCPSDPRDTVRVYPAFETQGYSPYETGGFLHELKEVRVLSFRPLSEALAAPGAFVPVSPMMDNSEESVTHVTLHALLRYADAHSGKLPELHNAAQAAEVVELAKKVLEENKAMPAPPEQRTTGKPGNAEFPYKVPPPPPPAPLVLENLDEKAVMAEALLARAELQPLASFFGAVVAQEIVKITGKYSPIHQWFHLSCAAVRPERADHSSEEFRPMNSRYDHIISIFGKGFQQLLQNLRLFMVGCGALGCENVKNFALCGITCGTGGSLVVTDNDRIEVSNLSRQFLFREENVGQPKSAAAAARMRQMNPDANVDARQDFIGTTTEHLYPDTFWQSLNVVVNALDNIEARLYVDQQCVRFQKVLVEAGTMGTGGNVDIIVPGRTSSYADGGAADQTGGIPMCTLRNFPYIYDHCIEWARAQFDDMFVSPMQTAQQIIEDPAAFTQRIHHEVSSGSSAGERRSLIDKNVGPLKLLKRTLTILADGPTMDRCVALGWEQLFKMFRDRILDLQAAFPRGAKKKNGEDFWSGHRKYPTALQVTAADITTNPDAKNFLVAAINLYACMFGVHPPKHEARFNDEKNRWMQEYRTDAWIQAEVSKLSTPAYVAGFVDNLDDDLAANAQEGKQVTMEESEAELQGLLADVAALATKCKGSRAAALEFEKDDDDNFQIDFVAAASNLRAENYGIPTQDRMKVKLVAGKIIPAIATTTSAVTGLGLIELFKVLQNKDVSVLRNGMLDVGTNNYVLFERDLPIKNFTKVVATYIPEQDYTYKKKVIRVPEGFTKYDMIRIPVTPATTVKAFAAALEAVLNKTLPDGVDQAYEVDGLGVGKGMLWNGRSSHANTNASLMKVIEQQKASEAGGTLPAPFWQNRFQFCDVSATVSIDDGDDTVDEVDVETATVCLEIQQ

[3] = target: AMP-activated protein kinase, AMPK (Homo sapiens) (UniProt P54646+O43741+P54619+Q9UGJ0+Q9Y478+Q13131+Q9UGI9); assay: AMP-dependent Kinase enzyme assay. An in vitro enzyme assay that detects ADP turnover that is directly proportional to AMPK activity. This uses naive AMPK that is activated during the assay with MK-8722; assay type: functional; details: 30 µM
[4] = target: Sialic acid-binding Ig-like lectin 9 (Homo sapiens) (UniProt Q9Y336); assay: Hs-Siglec9 ALPHAscreen SOP 20170721; details: 10 µM
Sequence of Sialic acid-binding Ig-like lectin 9 (Homo sapiens) (Q9Y336 whole entry): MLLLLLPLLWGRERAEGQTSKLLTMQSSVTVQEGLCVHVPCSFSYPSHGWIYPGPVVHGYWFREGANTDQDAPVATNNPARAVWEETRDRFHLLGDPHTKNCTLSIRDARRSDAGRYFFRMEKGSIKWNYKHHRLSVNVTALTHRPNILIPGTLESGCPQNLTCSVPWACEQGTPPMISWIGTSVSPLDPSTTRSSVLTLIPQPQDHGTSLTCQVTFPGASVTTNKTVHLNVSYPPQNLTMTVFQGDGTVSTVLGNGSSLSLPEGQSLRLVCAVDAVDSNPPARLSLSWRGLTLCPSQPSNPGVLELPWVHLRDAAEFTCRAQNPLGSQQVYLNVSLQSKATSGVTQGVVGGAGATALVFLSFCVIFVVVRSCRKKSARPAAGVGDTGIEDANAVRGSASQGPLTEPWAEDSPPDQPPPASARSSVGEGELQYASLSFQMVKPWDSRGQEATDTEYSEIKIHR

[5] = test system: Trypanosoma cruzi; assay: Trypanosoma cruzi phosphomannomutase and mannose-1-phosphate guanylyltransferase assay; assay type: functional; details: 10 µM
[6] = target: T2, Arginase-2, mitochondrial (Homo sapiens) (UniProt P78540); assay: in vitro enzyme assay to detect the production of urea directly proportional to the activity of Arginase II; assay type: functional; details: 33.3 µM; further: in the data most compounds retested in dose-response had high values
T2 sequence (whole entry): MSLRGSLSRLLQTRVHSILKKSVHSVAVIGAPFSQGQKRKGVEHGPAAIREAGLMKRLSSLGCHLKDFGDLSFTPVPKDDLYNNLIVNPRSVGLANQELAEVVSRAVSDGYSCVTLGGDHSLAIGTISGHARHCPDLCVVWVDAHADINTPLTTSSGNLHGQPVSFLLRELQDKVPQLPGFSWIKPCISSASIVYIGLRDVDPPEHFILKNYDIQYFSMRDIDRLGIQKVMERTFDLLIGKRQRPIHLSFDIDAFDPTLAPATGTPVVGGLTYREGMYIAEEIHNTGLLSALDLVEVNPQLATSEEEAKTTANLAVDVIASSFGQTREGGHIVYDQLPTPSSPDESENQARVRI

[7] = target: T3, Proteasome subunit beta (Trypanosoma cruzi) (UniProt O96673); assay: Trypanosoma cruzi proteasome chymotrypsin-like activity (TcProtChymo) assay.; further: in the data most compounds retested in dose-response had high values; assay type: functional; details: 9.37 µM
T3 sequence (whole entry): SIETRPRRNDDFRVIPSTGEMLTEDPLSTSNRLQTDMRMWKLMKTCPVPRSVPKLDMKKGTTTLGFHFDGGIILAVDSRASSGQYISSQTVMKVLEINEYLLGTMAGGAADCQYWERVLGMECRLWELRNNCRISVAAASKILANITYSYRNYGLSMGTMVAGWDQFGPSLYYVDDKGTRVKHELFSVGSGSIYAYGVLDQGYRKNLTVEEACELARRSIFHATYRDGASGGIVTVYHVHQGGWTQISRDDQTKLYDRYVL

[8] = species on record: Homo sapiens; assay: To identify inhibition of the IFN signalling (Jak-Stat) pathway via expression of an eGFP reporter gene under the control of an IFN-stimulated response element (ISRE) containing MxA promoter.; assay type: functional; details: 30 µM
[9] = target: T4, Tyrosyl-tRNA synthetase, putative (Trypanosoma cruzi (strain CL Brener)) (UniProt Q4DSP6); assay: Trypanosoma cruzi tyrosyl tRNA synthetase (TcYRS) _High Tyrosine SOP; assay type: functional; details: 30 µM; further: in the data most compounds retested in dose-response had high values
T4 sequence (whole entry): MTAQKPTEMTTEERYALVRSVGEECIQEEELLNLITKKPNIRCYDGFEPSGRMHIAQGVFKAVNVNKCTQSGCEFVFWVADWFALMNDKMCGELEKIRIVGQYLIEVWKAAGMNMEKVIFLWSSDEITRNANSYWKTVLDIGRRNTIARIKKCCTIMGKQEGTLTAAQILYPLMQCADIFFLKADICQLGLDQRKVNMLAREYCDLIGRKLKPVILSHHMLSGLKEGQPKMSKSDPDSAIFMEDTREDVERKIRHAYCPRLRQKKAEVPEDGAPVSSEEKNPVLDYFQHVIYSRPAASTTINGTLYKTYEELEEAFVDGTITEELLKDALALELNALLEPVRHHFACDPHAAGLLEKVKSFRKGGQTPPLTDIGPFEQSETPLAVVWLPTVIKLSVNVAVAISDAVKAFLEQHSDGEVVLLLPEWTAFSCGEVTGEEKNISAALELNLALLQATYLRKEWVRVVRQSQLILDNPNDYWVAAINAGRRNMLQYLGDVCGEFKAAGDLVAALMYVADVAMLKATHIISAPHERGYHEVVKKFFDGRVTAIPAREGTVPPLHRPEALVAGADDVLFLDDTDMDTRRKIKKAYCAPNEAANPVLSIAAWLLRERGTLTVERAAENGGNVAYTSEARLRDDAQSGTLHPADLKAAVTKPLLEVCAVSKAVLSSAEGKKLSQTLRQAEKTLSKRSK

[10] = target: T4, Tyrosyl-tRNA synthetase, putative (Trypanosoma cruzi (strain CL Brener)); assay: Trypanosoma cruzi tyrosyl tRNA synthetase (TcYRS) SOP; assay type: functional; details: 30 µM
[11] = target: Chromo domain-containing protein 1 (Saccharomyces cerevisiae (strain ATCC 204508 / S288c) (Baker's yeast)) (UniProt P32657); assay: ScCHD-1 Enzyme Inhibition Assay; assay type: functional; details: 30 µM; further: in the data most compounds retested in dose-response had high values
Sequence of Chromo domain-containing protein 1 (Saccharomyces cerevisiae (strain ATCC 204508 / S288c) (Baker's yeast)) (P32657 whole entry, the tested form may be a part): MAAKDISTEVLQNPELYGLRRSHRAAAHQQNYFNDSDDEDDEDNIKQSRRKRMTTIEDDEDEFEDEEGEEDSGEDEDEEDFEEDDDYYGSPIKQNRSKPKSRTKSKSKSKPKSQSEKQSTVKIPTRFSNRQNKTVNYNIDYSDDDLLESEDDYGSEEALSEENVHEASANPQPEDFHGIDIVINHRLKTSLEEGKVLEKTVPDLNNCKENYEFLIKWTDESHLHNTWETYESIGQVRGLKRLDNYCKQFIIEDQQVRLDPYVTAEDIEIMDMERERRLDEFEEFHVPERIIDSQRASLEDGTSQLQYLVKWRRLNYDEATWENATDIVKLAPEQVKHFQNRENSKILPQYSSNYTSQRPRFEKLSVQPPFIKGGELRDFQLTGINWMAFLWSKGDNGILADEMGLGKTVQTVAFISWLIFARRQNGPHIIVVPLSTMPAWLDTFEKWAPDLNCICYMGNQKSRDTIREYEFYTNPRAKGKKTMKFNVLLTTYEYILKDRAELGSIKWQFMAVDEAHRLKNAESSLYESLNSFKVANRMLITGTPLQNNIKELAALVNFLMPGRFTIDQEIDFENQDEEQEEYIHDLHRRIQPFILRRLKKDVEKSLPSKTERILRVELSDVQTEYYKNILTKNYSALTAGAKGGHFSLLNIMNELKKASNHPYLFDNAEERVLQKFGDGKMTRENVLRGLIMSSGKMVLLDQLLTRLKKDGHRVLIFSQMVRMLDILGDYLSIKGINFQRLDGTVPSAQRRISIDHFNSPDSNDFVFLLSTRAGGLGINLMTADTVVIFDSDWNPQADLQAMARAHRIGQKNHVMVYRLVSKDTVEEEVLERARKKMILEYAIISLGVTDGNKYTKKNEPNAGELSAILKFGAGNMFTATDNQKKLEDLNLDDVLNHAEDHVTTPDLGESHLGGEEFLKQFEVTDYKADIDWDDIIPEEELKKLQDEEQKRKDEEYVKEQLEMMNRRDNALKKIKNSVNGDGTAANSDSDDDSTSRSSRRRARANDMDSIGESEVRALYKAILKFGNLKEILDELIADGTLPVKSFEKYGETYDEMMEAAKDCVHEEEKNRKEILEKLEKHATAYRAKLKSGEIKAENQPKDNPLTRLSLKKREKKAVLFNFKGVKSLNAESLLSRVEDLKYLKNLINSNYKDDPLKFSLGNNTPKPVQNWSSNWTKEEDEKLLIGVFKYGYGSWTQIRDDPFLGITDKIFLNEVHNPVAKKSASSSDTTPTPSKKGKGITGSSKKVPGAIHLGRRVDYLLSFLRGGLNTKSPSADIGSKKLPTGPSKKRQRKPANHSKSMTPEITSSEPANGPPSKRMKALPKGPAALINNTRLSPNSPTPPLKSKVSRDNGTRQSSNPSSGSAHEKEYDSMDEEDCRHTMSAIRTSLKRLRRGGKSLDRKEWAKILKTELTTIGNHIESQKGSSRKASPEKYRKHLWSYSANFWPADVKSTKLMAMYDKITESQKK

Row | SMILES | Percent Effect [1] | Percent Effect [2] | Percent Effect [3] | Percent Effect [4] | Percent Effect [5] | Percent Effect [6] | Percent Effect [7] | Percent Effect [8] | Percent Effect [9] | Percent Effect [10] | Percent Effect [11]
1 | Cc1csc(N2CCN(C(=O)Cc3ccsc3)CC2)n1 | -6.47% | 21.6% | -0.587% | 9.11% | 7.26% | 3.21% | 20.9% | 5.74% | 10.3% | 30.9% | -10.7%
2 | Cc1ccccc1-c1cc(NC(=O)CC(C)C)n(CCO)n1 | -2.35% | 2.63% | -11.8% | 0.669% | -6.33% | 2.37% | 5.46% | 0.574% | 3.19% | 5.2% | -3.67%
3 | CCN1CCN(C2CCN(Cc3nc4ccccc4o3)CC2)C1=O | -1.89% | 10.4% | 0.349% | -1.67% | 1.67% | -2.74% | 14.2% | -19% | 7.62% | 21.2% | -20.3%
4 | Cc1occc1C(=O)N1CCc2c(COCC3CC3)cncc2C1 | -1.99% | 18.9% | -0.121% | -6.57% | 3.03% | 7.96% | 26.8% | 13.8% | 10.8% | 20.5% | -0.136%
5 | O=C(NCc1cc[nH]n1)NC1CCCN(c2ncccn2)C1 (configuration not stated) | -1.16% | 10.5% | 6.14% | -0.458% | -4.58% | -4.73% | 16% | -3.24% | 4.25% | 13% | -5.61%
6 | O=C(NC1CC1)[C@H]1C[C@H]2OCC[C@H]2N(CC2CCOCC2)C1 | -7.27% | 0% | 1.56% | 2.95% | -3.28% | -51.1% | 7.18% | 3.71% | 5.21% | -2.5% | 319%
7 | COCc1c(C(=O)O)nnn1Cc1cccc(C(F)(F)F)c1 | -0.917% | 9.33% | -2.19% | 0.663% | -4.13% | -8.98% | 14.1% | 5.79% | 3.17% | 10.3% | -10.2%
8 | CC(C)(C)OC(=O)N1CCN(C(=O)c2sccc2C2CC2)CC1 | -1.99% | 8.86% | 5.24% | 1.31% | -2.56% | 9.25% | 6.17% | -13.8% | 3.12% | 5.06% | -5.68%
9 | CC(C)CCc1noc(CN2CCCN(C(=O)c3ccco3)CC2)n1 | -5.45% | -8.22% | -0.00644% | 4.33% | 2.38% | -11.2% | 3.68% | 7.02% | 3.12% | 3.7% | -3.57%
10 | CC(C)(NCC(=O)NCC(F)(F)F)c1ccc2c(c1)OCCO2 | -1.45% | 13.5% | -7.25% | 1.31% | -4.06% | 17.2% | 16% | 5.37% | 1.48% | 18.5% | -4.3%
11 | COc1cc(CNC2CCCc3c2cnn3C)cc(OC)c1 (configuration not stated) | -5.5% | 8.11% | 139% | 9.27% | 1.6% | -3.61% | -1.44% | 2.92% | 5.42% | 3.7% | -10%
12 | Cc1nc(C2CCCN(C(=O)CCCn3cccn3)C2)no1 (configuration not stated) | -4.66% | 23.4% | -2.84% | 4.64% | 4.49% | -0.356% | 5.57% | 11% | 6.8% | 24.4% | -8.73%
13 | CCn1cc2c(n1)CN(C(=O)c1ccncc1)CC2COCC1CC1 (configuration not stated) | 1.97% | 13.3% | -0.804% | 23.2% | -1.74% | -23.5% | 20.9% | -8.6% | 3.12% | 20% | -6.15%
14 | CCOCCn1nc(C)cc1C(=O)N1CC[C@](C)(O)[C@H](C)C1 | -5.83% | 5.41% | -0.231% | 3.85% | -4.25% | -1.91% | 6.03% | -3.48% | 2.65% | 9.76% | -1.04%
15 | CCc1nccn1C1CCCN(C(=O)c2ccc3[nH]cnc3c2)C1 (configuration not stated) | -7.22% | 2.63% | 2.64% | 2.2% | 5.36% | 1.18% | 9.3% | 7.56% | 8.51% | 10.4% | -0.611%
16 | N#Cc1cccc(CN2CC[C@@H]3[C@@H]2CC(=O)N3Cc2cccnc2)c1 | -2.43% | 16% | 12.4% | 1.95% | -4.72% | -1.17% | 13.7% | -10.2% | 3.19% | 11.5% | -1.86%
17 | CC(C)c1noc(C(C)N2CCN(CCO)CC2)n1 (configuration not stated) | 0.448% | 21.6% | -14.5% | -3.22% | -3.68% | -9.22% | 12.2% | 16.1% | 5.42% | 6.17% | -0.137%
18 | CCn1nc(C)c(CNC(=O)c2cn(CCC3CCCCN3)nn2)c1C (configuration not stated) | -5.31% | 2.67% | 0.29% | 4.73% | 1.27% | 5.21% | 9.77% | -25.2% | 7.1% | 16.1% | -5.55%
19 | CN(Cc1ccc2c(c1)OCO2)Cc1nc2c(cnn2C)c(=O)[nH]1 | -3.58% | 5.26% | 0.733% | -4.42% | 0.467% | -4.32% | -0.592% | 4.07% | 8.37% | 6.17% | -3.9%
20 | O=C(NCCc1ccncc1)C1CCN(Cc2ccco2)CC1 | -7.38% | -2.67% | -2.38% | -3.22% | -6.52% | -2.6% | 12.7% | 25.9% | -1.64% | 1.24% | -7.8%
21 | COc1ccc(S(=O)(=O)N2CCC(S(C)(=O)=O)CC2)cc1C | -3.14% | 7.79% | 3.88% | 0.29% | 4.04% | 1.94% | 4.7% | -5.43% | 3.17% | 11.5% | -6.76%
22 | COCc1ccccc1CNCc1c(C)nn(C)c1N(C)C | -5.19% | 10.8% | -41.2% | 6.46% | -0.849% | 0% | -5.04% | -1.56% | 9.36% | 6.17% | -5.6%
